From PubChem BioAssay
Compounds with a hit are over-represented: about 0.72% of the library has one in this group of screens.
ASM inhibitor = Inhibitors of Secretory Acid Sphingomyelinase (S-ASM): qHTS; placental ASM, HMU-PC fluorogenic substrate, 60 min; hit rate 0.006% among 340,000; Potency, µM (top dose mostly 57.5 µM), for the others: top-dose activity change, negative = inhibition, most hits filed as inhibitors; Sphingomyelin phosphodiesterase (Homo sapiens), P17405; also: potency is read from the fitted curve at half-maximal effect
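Human placenta-derived ASM preincubated with compound 10 min at room temperature, then reacted with 9 uM (final) fluorogenic HMU-PC substrate for 60 min at 37 C. Stop solution raises pH to 10; fluorescence read at Ex 386/Em 447 nm.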
Mito fusion yeast = qHTS Assay for Small Molecule Inhibitors of Mitochondrial Division or Activators of Mitochondrial Fusion; S. cerevisiae fusion-defective mutant growth rescue, CellTiterGlo 48 h; Potency, µM (titrated, usually from 46.1 µM), inactives show at the top dose growth rescue (activation), most hits filed as activators; hit rate 0.23% among 320,000; AID 485298, 2010; also: potency is read from the fitted curve at half-maximal effect; % of control where 0% means no effect; nearly all actives have a fitted effect of over 45% in size
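S. cerevisiae fusion-defective temperature-sensitive mutants (e.g. fzo1-1, mgm1-5) grown 48 h at 37C in YPEG (ethanol/glycerol non-fermentable) medium with 23 nl compound per well; growth rescue read as CellTiterGlo luminescence.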
RXFP1 ag = qHTS Assay for Agonists of the Relaxin Receptor RXFP1; Relaxin receptor 1 (Homo sapiens), Q9HBX9; HEK293T-RXFP1 cAMP TR-FRET, 30 min; response scale: percent of porcine relaxin response, buffer zero; Potency, µM (doses to about 57.5 µM), without a hit: top-dose activation, actives largely listed as activators; hit rate 0.3% among 370,000; AID 2676, 2010; also: potency is read from the fitted curve at half-maximal effect; % is scaled to controls: 0 for no effect and ±100 for the full control effect; nearly all actives have a fitted effect of over 60% in size
Target sequence (Q9HBX9 whole entry, looked up): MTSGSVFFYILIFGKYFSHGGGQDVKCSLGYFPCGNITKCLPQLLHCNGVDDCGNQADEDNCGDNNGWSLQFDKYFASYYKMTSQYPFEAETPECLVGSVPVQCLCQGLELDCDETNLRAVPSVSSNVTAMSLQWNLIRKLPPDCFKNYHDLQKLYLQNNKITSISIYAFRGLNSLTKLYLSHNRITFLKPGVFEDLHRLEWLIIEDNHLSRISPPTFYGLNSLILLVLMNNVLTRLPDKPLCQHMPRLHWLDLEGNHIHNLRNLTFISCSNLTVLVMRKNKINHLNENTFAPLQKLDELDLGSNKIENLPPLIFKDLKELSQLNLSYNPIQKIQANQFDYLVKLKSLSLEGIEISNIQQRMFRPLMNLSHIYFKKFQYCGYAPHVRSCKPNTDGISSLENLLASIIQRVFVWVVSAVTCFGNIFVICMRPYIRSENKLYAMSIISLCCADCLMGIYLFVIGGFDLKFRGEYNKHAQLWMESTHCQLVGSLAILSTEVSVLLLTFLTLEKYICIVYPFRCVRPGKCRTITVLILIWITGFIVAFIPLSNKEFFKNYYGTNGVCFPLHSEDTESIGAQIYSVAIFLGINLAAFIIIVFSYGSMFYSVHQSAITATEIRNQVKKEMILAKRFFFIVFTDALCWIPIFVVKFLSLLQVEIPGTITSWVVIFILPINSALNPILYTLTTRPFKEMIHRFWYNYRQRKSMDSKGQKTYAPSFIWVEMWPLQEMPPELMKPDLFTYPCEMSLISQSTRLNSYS
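HEK293 cells stably expressing RXFP1, treated 30 min at 37C with compounds plus PDE4 inhibitor Ro 20174; cAMP measured by HTRF TR-FRET. Normalized to buffer and 29 nM porcine relaxin; EC50 by Hill fit.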
miR-21 act = qHTS Assay for Modulators of miRNAs and/orActivators of miR-21; HeLa miR-21 FLuc reporter, luciferase, 48 h; 340,000 tested, under 10 active; AID 2288, 2010; Potency, µM (doses to about 38.3 µM), for inactives: at the top dose activity change, positive = activation, most hits filed as activators;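 also: % of control where 0% means no effect; miR-21 action dims this reporter so a rising signal means less miR-21 action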
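HeLa miR-21-FLuc reporter line, endogenous miR-21; 2000 cells/well in DMEM/10% FBS; compound titration up to ~40uM final, 48 h, 37 degree Celsius; luciferase detection reagent, 15 min lysis, CCD luminescence.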
ERG Ets-DNA blk = qHTS for Small Molecule Inhibitors of the ERG Ets/DNA interaction. Transcriptional regulator ERG (Homo sapiens), P11308. fluorescence polarization, His-ERG Ets domain / labelled DNA. Potency, µM (highest dose often 76.9 µM), inactives show at the highest dose FP activity, negative = inhibition, hits mostly inhibitors. hit rate 0.028% among 370,000. AID 624246, 2012; active = well fitted inhibition curve with a large enough effect in the polarisation, with a control signal flat; inconclusive = small, poorly fitted or top-dose-only effect, or effect the other way, or a change in a side signal; inactive = no such curve, though single readings can be large or run the other way; the % refers to the polarisation;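 also: polarization taken with two DNA probes labelled with fluorescein and Texas red; potency is read from the fitted curve at half-maximal effect; % of control where 0% means no effect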
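His-tagged ERG Ets domain (1 uM in the protein solution; 300mM KCl, 50mM Tris-HCl, 1mM EDTA, 1mM DTT, pH 7.5) received compound, then a probe mix of 5 nM fluorescein-DNA and 100nM Texas-615-DNA. Fluorescence polarization was read for both dyes.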
RXFP1 antagonist = qHTS Assay for Antagonists of the Relaxin Receptor RXFP1; Relaxin receptor 1 (Homo sapiens), Q9HBX9; HEK293-RXFP1, relaxin-stimulated cAMP HTRF, 30 min; hits give low values; activity change, negative = inhibition, % at 57.5 µM; hit rate 0.59% among 350,000; AID 1259400, 2018;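 active = activity change of -60% or lower, but not beyond a set lower limit; inconclusive = change between -60% and -40%, or beyond the set limit; inactive = change above -40%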; also: % is scaled to controls: 0 for no effect and ±100 for the full control effect
Numbers without * were called inactive; i = inactive; ? = inconclusive; · = no result given; ! = a repeat was not active. Unless noted, calls follow the shape of the dose curve; as a rule, active = well fitted curve in the direction sought with a large enough effect; inconclusive = small, poorly fitted or top-dose-only effect, or another doubt; inactive = no such curve, though single readings can be large; an effect the other way counts as inactive or inconclusive.

SMILES	ASM inhibitor	Mito fusion yeast	RXFP1 ag	miR-21 act	ERG Ets-DNA blk	RXFP1 antagonist
CCCCCCCCCCCCCC(=O)O[C@@H]1[C@@H](C)[C@@]2(O)[C@@H](C=C(CO)C[C@@]3(O)C(=O)C(C)=C[C@@H]23)C2C(C)(C)[C@@]21OC(C)=O (some centres undefined)	·	16.4µM*	·	·	·	·
CNC(=O)Oc1cc2c(cc1C(C)(C)C)CCC2	-2.5%	·	·	·	-1.4%	-85.8*
CCOc1ccc(-c2c(C)n(-c3ccc(OCC)cc3)c3[n+]2CCCCC3)cc1	-1.6%	-22.7%	2.3%	?	-0.4%	?
C[n+]1c(-c2ccccc2)c2cc(N)ccc2c2ccc(N)cc21	-13.8%	-1.1%	8.1%	?	14.1µM*	·
Cc1nc2ccccc2c(=O)n1-c1ccccc1Cl	·	·	·	·	·	8.0
O=c1[nH]c(=S)[nH]c(O)c1N=Nc1ccc2c(c1)OCCO2	-13.0%	-1.0%	3.1%	-49.2%	19.5%	-95.3*
Clc1ccc(CCC(Cn2ccnc2)Sc2c(Cl)cccc2Cl)cc1 (centres undefined)	-4.4%	0.562µM*	0.0%	·	-1.3%	-11.9
COc1ccccc1N=c1scc(-c2ccc(S(=O)(=O)N3CCCC3)cc2)n1C	·	·	-0.9%	?	-1.8%	-20.0
COc1cccc(-n2c(/C=C/c3cccc(C)c3)nc3ccccc3c2=O)c1	·	·	-3.5%	1.1%	28.2µM*	-6.6
O=C(CBr)Nc1ccc(Cl)cc1C(=O)c1ccccc1F	·	·	·	·	·	-27.2
CC12CCC(=O)C=C1CCC1C2CCC2(C)C(O)CCC12 (centres undefined)	-3.9%	13.3%	2.4%	-20.7%	12.7%	16.5
Cn1c(O)c(N=Nc2cccc(S(=O)(=O)N3CCOCC3)c2)c(=O)n(C)c1=O	-12.0%	4.3%	10µM*	1.9%	8.2%	3.6
Cc1cccc(C2=NCC(=O)N(CC(=O)NCc3ccco3)c3sc4c(c32)CCCC4)c1	-1.3%	-1.2%	-0.6%	?	-3.4%	-69.2*
C=CCc1cc(C=C2C(=O)NC(=O)NC2=O)cc(OC)c1OCc1ccc(C(=O)O)cc1	7.5%	2.6%	0.5%	-2.2%	14.6%	-4.3
O=c1[nH]c(=S)[nH]c(O)c1N=Nc1ccc2c(c1)OCO2	-6.0%	-2.6%	-0.2%	-29.1%	16.4%	-8.5
COc1cc2c(cc1O)CC[C@@H]1[C@@H]2CC[C@]2(C)[C@@H](O)CC[C@@H]12	-2.2%	20.6µM*!	0.2%	13.7%	8.3%	·
CN(C(=O)c1cccc(N2C(=O)C3C4C=CC(C4)C3C2=O)c1)C1CCCCC1 (centres undefined)	-1.8%	-6.2%	0.5%	-2.6%	?	-23.1
CCCn1c(C)c(C(=O)c2ccc3ccccc3c2)c2ccccc21	·	13µM*	·	·	·	·
CC(C)C(=O)Nc1ccc([N+](=O)[O-])c(C(F)(F)F)c1	-0.4%	14.6µM*!	2.2%	14.4%	-18.4%	-25.2
COc1ccc(C2=NCC(=O)N(CC(=O)NCc3ccco3)c3sc4c(c32)CCCC4)cc1	1.8%	2.8%	-1.1%	-3.3%	·	-9.4
C=CCc1cc(C=C2C(=O)N(C)C(=O)N(C)C2=O)cc(OCC)c1OCc1ccccc1	-12.8%	?	2.3%	-13.5%	10.5%	-77.0*
COc1ccccc1C(=O)Nc1ccc2nc(SCC(=O)N(C)c3ccccc3)sc2c1	·	·	-0.2%	?	4.0%	·
Cc1ccccc1C(=O)Nc1ccc2nc(SCC(=O)N(C)c3ccccc3)sc2c1	·	·	2.2%	?	-1.9%	·
CN(C(=O)CNC(=O)OCc1ccccc1)c1ccc(Br)cc1C(=O)c1ccccc1Cl	-7.5%	12.6µM*	4.9%	18.8%	-6.5%	-8.1
CC(C)c1ccc(NC(=O)Cn2c(=O)oc3cc(S(=O)(=O)N4CCCC4)ccc32)cc1	·	·	-0.1%	?	6.4%	·
SMILES	ASM inhibitor	Mito fusion yeast	RXFP1 ag	miR-21 act	ERG Ets-DNA blk	RXFP1 antagonist
CC1=Nc2cc(C(=O)N3CCC4(CC3)OCCO4)ccc2Sc2ccc(Cl)cc21	-1.0%	15.8µM*	2.6%	-8.1%	15.0%	8.3
C=C(COC(=O)CCC(=O)O)CC1CC(O)[C@]2(C)OC3CC4OC5C[C@]6(C)O[C@]7(C)CCC8OC9C[C@]%10(C)OC%11C(C)=CC(=O)OC%11CC%10OC9C[C@@H](C)C8OC7CC6O[C@]5(C)C/C=C\C4OC3CC2O1 (some centres undefined)	1.7%	15.8µM*	0.6%	5.5%	-4.5%	·
Cc1ccc(CN2CCSc3ccc(C(=O)N4CCC5(CC4)OCCO5)cc32)cc1	40.7%	32.2%	10.8%	5.3%	-1.9%	-26.3
CCOc1ccc(-n2nc3c(=S)[nH]nc(C)c3c2C)cc1	-0.9%	-11.7%	5.62µM*	-11.0%	2.4%	-4.3
COc1cc(CC2(CCc3ccncc3)C(=O)NC(=O)NC2=O)cc(OC)c1OC	4.0%	-3.6%	0.3%	-3.7%	1.6%	-79.5*
CCCCn1c(NS(=O)(=O)c2ccccc2)c(C(=O)OCC)c2nc3ccccc3nc21	i	7.1%	10.3%	?	-8.4%	1.5
CCN1CCCC1CNC(=O)C(O)(c1ccccc1)c1ccccc1 (centres undefined)	·	·	·	·	·	5.5
CCCCn1c(NC(=O)c2ccc(Br)o2)c(C(=O)OCC)c2nc3ccccc3nc21	i	8.91µM*	15.7%	8.2%	4.5%	-1.9
CC(C)(C)c1ccc(C(=O)Nc2ccc3nc(SCC(=O)N4CCCC4)sc3c2)cc1	·	·	4.1%	?	-1.5%	-100.5*
COc1ccc(C(=O)c2c(C)n(CCN3CCOCC3)c3ccccc23)cc1	·	·	·	·	·	50.2
NC1=C([N+](=O)[O-])C(c2ccc3c(c2)OCO3)c2c(c3ccccc3oc2=O)O1 (centres undefined)	-0.9%	-5.2%	2.6%	0.7%	8.8%	20.2
COc1cccc(-n2c(/C=C/c3ccccc3O)nc3ccccc3c2=O)c1	·	·	1.4%	?	0.9%	·
CC1=CC(=O)OC2CC3OC4C[C@@H](C)C5OC6CC7O[C@]8(C)C/C=C\C9OC%10CC%11OC(CC(C)CO)CC(O)[C@]%11(C)OC%10CC9OC8C[C@]7(C)O[C@]6(C)CCC5OC4C[C@]3(C)OC12 (some centres undefined)	-1.9%	-1.9%	3.5%	1.7%	-1.1%	·
CC1Sc2c(C(=O)O)c(=O)c3cc(F)c(N4CCNCC4)cc3n21 (centres undefined)	·	·	·	·	·	-3.4
